Results from PubChem BioAssay AID504710 (Sanford-Burnham Center for Chemical Genomics, 2011).
Active and inactive are the calls of the source.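 Rule for the calls: active = inhibition reaching about 16% in any single replicate (limit read from the data); inactive = the rest.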

target: Hexokinase HKDC1 (Homo sapiens) (UniProt Q2TB90); assay: HKDC1 hexokinase inhibitors, confirmation, biochemical, single concentration (AID 504710); settings: recombinant HKDC1, G6PDH/diaphorase/resazurin fluorescence; at 20 µM; active compounds read high
Sequence (Q2TB90 whole entry, looked up): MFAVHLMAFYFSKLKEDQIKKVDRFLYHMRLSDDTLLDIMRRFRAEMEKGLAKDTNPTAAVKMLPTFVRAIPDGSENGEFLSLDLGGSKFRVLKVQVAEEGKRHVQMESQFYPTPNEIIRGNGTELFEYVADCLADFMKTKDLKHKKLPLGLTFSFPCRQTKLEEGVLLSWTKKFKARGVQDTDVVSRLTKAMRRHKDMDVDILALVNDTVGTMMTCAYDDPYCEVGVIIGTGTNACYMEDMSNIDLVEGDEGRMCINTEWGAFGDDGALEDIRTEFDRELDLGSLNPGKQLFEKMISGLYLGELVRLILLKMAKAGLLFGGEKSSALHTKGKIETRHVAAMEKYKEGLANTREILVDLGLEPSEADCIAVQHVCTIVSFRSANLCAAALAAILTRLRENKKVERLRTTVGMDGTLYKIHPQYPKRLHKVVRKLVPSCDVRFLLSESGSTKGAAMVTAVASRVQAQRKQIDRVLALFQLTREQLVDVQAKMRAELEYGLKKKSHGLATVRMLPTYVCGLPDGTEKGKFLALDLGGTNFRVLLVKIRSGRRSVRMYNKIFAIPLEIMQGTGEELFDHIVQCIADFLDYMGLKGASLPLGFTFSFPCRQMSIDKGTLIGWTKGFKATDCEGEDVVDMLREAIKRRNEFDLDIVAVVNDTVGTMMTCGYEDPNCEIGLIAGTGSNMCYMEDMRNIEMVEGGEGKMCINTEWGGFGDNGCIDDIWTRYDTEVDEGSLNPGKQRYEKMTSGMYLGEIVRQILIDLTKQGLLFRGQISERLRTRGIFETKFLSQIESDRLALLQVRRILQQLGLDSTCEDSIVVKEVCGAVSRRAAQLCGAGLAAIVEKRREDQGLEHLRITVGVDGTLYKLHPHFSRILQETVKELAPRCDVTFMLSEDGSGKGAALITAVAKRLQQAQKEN

inhibition, inactive:
O=C1C(Cl)=C(NCc2cccnc2)C(=O)c2ccccc21 -45.1%, COCc1cc(C2C(C(=O)c3ccco3)=C(O)C(=O)N2CCOCCO)ccc1O (configuration not stated) -40.1%, COc1ccc(-c2cc(C(=O)NNC(=S)NC(=O)c3c(-c4ccccc4)noc3C)[nH]n2)cc1 -50.1%, CC(=O)N1CCN(C2c3cccc4cccc(c34)C2NS(=O)(=O)c2ccccc2)CC1 (configuration not stated) -45.3%, COc1cc(OC)cc(C(=O)NC(=S)NNC(=O)c2cnccn2)c1 -40%, COc1cc(SC#N)ccc1N=Cc1c(C)[nH]n(-c2ccc(Cl)cc2)c1=O -38.2%, COc1ccc(N=C2NN=C(c3ccc4c(c3)OCCO4)CS2)cc1 -33.1%, CCCCC(=O)NC(c1ccc(N(CC)CC)cc1)c1ccc2cccnc2c1O (configuration not stated) -59.3%, COc1cc(N=c2ssnc2Cl)cc(OC)c1OC -45.9%, O=C1C(C2=C(O)c3ccccc3C2=O)=Nc2ccccc21 -162%, Nn1cnnc1N/N=C/c1cc(Br)cc(Br)c1O -31.9%, Clc1ccc(N=c2ssnc2Cl)nc1 -79.7%, Cc1nc2c3cc(F)ccc3n(Cc3ccccc3)c2s1 -61.3%, C[N+](C)(CCCCCC[N+](C)(C)CCCN1C(=O)c2cccc3cccc(c23)C1=O)CCCN1C(=O)c2cccc3cccc(c23)C1=O -82%, O=C(NNC(=S)Nc1ccc(Cl)c(Cl)c1)c1ccccn1 -74.1%, Cn1cnnc1SC1c2cccc3cccc(c23)C1NS(=O)(=O)c1ccccc1 (configuration not stated) -64%

inhibition, active:
O=C1C=C(N2CCOCC2)c2ccccc2C1=O 79.4%, COc1ccc(N2C3=C(CC4=C2CCCC4=O)C(=O)CCC3)cc1 47.1%, CCOc1ccc(-n2c(C)cc(C(=O)CCl)c2C)cc1 28.5%, O=C(O)c1ccc(N=Cc2c(O)ccc3ccccc23)cc1 43%, O=C1C(Cl)=C(NCCc2ccccc2)C(=O)c2ccccc21 59.5%, O=C(CN(C(=O)CCC(=O)Nc1ccccn1)c1ccc2c(c1)OCO2)NCc1ccc(F)cc1 31.3%, CCc1ccc(S(=O)(=O)/N=C2\C=C(Nc3cccc(C(=O)O)c3)C(=O)c3ccccc32)cc1 64.8%, CCc1ccc(S(=O)(=O)/N=C2/C=C(Sc3ncn[nH]3)C(=O)c3ccccc32)cc1 73%, CNCc1ccccc1Sc1cc(O)ccc1O 64.6%, COc1cc(C2c3c([nH]c(=O)[nH]c3=O)Nc3ccc4ccccc4c32)cc(OC)c1OC (configuration not stated) 43.5%, Cc1ccc(SC2=C(N(C)C)C(=O)c3ccccc3C2=O)cc1 59.9%, NC(=NCc1ccc2c(c1)OCO2)NC(=O)c1ccccc1 16.7%, Cc1cccc(-n2c3nc(=O)[nH]c(=O)c-3cc3cc([N+](=O)[O-])ccc32)c1 46.6%, O=C1C(Cl)=C(NC(=O)c2ccccc2)C(=O)C(Cl)=C1NC(=O)c1ccccc1 41.4%, CC(=O)NC1C(=O)N(CCN2CCOCC2)c2ccc(Cl)cc21 (configuration not stated) 60.6%, O=C1C(Nc2ccccc2)=C/C(=N/S(=O)(=O)c2cccs2)c2ccccc21 65%, N#C/C(=C(/O)CCl)c1nc2c(s1)CCc1ccccc1-2 46.1%, COC(=O)c1ccccc1NC1=C/C(=N\S(=O)(=O)c2cccs2)c2ccccc2C1=O 62.6%, O=C(NCCc1ccccc1)c1cnn2c(C(F)F)cc(C3CC3)nc12 59.8%, Cc1ccccc1NC1=C/C(=N\S(=O)(=O)c2ccc(C(=O)O)cc2)c2ccccc2C1=O 71.3%, NC(=O)C1CCN(C2=C(Cl)C(=O)c3ccccc3C2=O)CC1 73%
